p97 ATPase inh – inhibitors of human p97 ATPase, primary screen, biochemical; Transitional endoplasmic reticulum ATPase (Homo sapiens), P55072; recombinant p97 ATPase, Kinase-Glo ATP luminescence, 3 h; inhibition, % at 8 µM; 220,000 compounds, 0.42% hits; AID 1481, 2009; in the data active means inhibition above about 15%;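 further: 0% = DMSO vehicle and 100% = wells lacking enzyme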
Target sequence (P55072 whole entry, looked up): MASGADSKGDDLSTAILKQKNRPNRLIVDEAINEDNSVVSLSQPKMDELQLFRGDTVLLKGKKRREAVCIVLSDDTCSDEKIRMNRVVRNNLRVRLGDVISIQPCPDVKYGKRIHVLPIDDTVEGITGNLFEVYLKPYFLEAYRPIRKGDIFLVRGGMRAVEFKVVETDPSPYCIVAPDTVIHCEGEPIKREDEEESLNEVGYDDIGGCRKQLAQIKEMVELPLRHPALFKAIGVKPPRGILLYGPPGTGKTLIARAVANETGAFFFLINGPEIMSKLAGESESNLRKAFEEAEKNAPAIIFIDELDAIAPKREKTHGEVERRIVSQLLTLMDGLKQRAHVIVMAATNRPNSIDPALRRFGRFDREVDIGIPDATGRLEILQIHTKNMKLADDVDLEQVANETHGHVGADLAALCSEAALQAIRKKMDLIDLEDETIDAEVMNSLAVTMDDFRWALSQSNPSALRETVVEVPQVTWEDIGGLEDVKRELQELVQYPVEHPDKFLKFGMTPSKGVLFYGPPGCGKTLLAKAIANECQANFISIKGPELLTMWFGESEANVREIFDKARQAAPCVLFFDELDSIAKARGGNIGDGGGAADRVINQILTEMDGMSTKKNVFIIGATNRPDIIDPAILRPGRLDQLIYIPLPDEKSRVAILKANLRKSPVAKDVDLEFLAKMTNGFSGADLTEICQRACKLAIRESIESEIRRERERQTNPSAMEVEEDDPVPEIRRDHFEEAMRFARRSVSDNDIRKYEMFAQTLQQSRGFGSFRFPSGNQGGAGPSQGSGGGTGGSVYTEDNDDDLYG
TbHK1 inh – Trypanosoma brucei hexokinase 1 inhibitors, primary screen, biochemical, G6PDH-coupled NADH absorbance, MLSCN library; hexokinase 1 [Trypanosoma brucei]; 220,000 compounds, 0.11% hits; inhibition, % at 10 µM; recombinant TbHK1, G6PDH-coupled NADH A340; AID 1430, 2008;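 active means inhibition of 50% or more in the single-dose primary screen; inactive means inhibition below 50%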
Redox H2O2 prof – compounds producing H2O2 with reducing agent – biochemical, NIH compound library profiling, artefact control for MLSCN library redox annotation, primary screen; 200,000 compounds, 0.03% hits; AID 878, 2007; DTT-dependent redox cycling H2O2, phenol red/HRP absorbance; 100% = 100 µM peroxide control, 0% = buffer; activation, % at 10 µM;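 active means activation of at least 50% relative to the plate's high and low controls in the primary single-dose screen; inactive means activation below 50%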;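 further: compound incubated with DTT at 0.8 mM final as the reducing agent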
S1P3 antag-1 – S1P3 receptor antagonists, primary screen, cell-based; Sphingosine 1-phosphate receptor 3 (Homo sapiens), Q99500; CHO S1P3 NFAT-BLA reporter, FRET fluorescence, antagonist mode; inhibition, % at 4.98 µM; 170,000 compounds, 0.27% hits; AID 485, 2006;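 active means inhibition above the plate cutoff, the mean inhibition of test wells on that plate plus 3 SD, cut at about 28% in these data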;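 further: cells challenged with S1P at its EC80 of 0.8 µM; blue over green emission ratio from cleaved BLA substrate after 4 h stimulation; 0% = S1P-stimulated wells and 100% = unstimulated DMSO-only wells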
G6PDH counter-1 – L. mesenteroides G6PDH inhibitors, counter-screen for G6PDH-coupled screening assays, biochemical, Leuconostoc mesenteroides enzyme. Purified L. mesenteroides G6PDH, diaphorase/resazurin coupled fluorescence, 45 min. inhibition, % at 5 µM. 200,000 compounds, 0.12% hits. glucose-6-phosphate dehydrogenase [Leuconostoc mesenteroides]. AID 1020, 2008; in the data active means inhibition above about 50%
S1P3 antag-2 – S1P3 receptor antagonists, retest, confirmation, cell-based | shares compounds with S1P3 antag-1 | CHO S1P3 NFAT-BLA reporter, FRET, antagonist mode | inhibition, % at 4.98 µM | 240 compounds, 30% hits | AID 1429, 2008;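 active means inhibition above the hit threshold that was computed for the earlier primary screen, cut at about 30% in these data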;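 further: 0% = S1P-stimulated wells and 100% = unstimulated DMSO-only wells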
DTT redox conf – generates H2O2 by DTT-dependent redox cycling, confirmed in dose response; shares compounds with Redox H2O2 prof; phenol red-HRP absorbance; 60 compounds, 40% hits; EC50, µM;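 active means EC50 under a set limit for hydrogen peroxide production with the reducing agent DTT present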
G6PDH counter-2 – Leuconostoc G6PDH inhibition, confirmation, counter-screen for TbHK1 inhibitor project, biochemical, DPI cherry-picked compounds, single concentration; purified G6PDH, NADH absorbance, 1 h; 210 compounds, 7% hits; inhibition, % at 10 µM; shares compounds with TbHK1 inh;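 active means at least 50% inhibition in the glucose-6-phosphate dehydrogenase coupled counterscreen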
TbHK1 rescreen – TbHK1 inhibitor retest, confirmation, biochemical, DPI cherry-picked primary actives; shares compounds with TbHK1 inh; recombinant TbHK1, G6PDH-coupled NADH A340 absorbance; inhibition, % at 10 µM; 210 compounds, 10% hits;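 active means inhibition of at least 50% in both of the two screening runs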;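 further: 0% and 100% set by the maximum and minimum signal control wells on each plate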
p97 inh conf – p97 ATPase inhibitors, retest, confirmation, biochemical. recombinant p97 ATPase, Kinase-Glo ATP luminescence. inhibition, % at 8 µM. 760 compounds, 44% hits. shares compounds with p97 ATPase inh;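 active means percent inhibition of p97 ATPase above a set limit, the primary screen's mean plus 3 SD, cut at about 15% in these data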;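 further: 0% = DMSO wells and 100% = wells lacking p97 protein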
The depositor's hits bear a star; . = no result given. This is a sample that favours compounds with a hit; in the whole collection about 0.84% have one here.

SMILES	p97 ATPase inh	TbHK1 inh	Redox H2O2 prof	S1P3 antag-1	G6PDH counter-1	others
CSc1ccccc1C(=O)C1CCCN(Cc2ccn[nH]2)C1 (centres undefined)	4	-5	0	0	5
Clc1cccc(Cl)c1C1N2CCCN12 (centres undefined)	0	-8	0	.	10
CC(=O)c1ccc(OC(NC(=O)c2ccco2)C(Cl)(Cl)Cl)cc1 (centres undefined)	-6	-10	1	.	8
O=C(CCCN1CCC2(CC1)C(=O)NCN2c1ccccc1)c1ccc(F)cc1	3	7	0	68*	5	S1P3 antag-2=59*
O=P(O)(O)COc1ccccc1O	3	73*	0	-34	6	G6PDH counter-2=-8;TbHK1 rescreen=-1
NP(=O)(Oc1ccccc1Cl)Oc1ccccc1Cl	0	3	-2	-27	-3
O=Cc1cn(Cc2c(F)cccc2Cl)c2ccccc12	3	-1	0	6	4
CC(=O)OC(C)(C)/C=C/C(=O)[C@](C)(O)[C@H]1[C@H](O)C[C@@]2(C)[C@@H]3CC=C4[C@H](C[C@H](O)C(=O)C4(C)C)[C@]3(C)C(=O)C[C@]12C	6	-9	1	74*	19	S1P3 antag-2=90*
CCCCP(=O)(O)c1ccccc1	-7	10	1	-14	2
NC(=S)c1cn(C2OC(CO)C(O)C2O)c2ncnc(N)c12 (centres undefined)	3	-6	.	86*	.	S1P3 antag-2=105*
Cc1cc(Cl)ccc1OCC(=O)N1CCN(C)CC1	3	-3	-1	-48	2
COc1cc2c(cc1OC)[C@@H]1C(=O)c3ccc4c(c3O[C@@H]1CO2)C[C@H](C(C)C)O4	6	-28	.	38*	.	S1P3 antag-2=36*
C=CCN1C(=O)NC(=O)/C(=C\c2ccc(-c3ccccc3[N+](=O)[O-])o2)C1=O	4	-16	0	6	0
O=C1NC(=S)NC(=O)C1=Cc1ccc2c(c1)CCN2CCCCl	18*	-22	.	5	.
Cc1cc(C)n(-c2ccc(NN=C(C#N)C#N)cc2)n1	15	-25	.	11	.
O=C(CNC(=O)OCc1ccccc1)NCC(=O)Nc1ccc(Br)cc1C(=O)c1ccccc1	3	28	0	7	1
CC(N)Cc1c[nH]c2cc3c(cc12)OCCO3 (centres undefined)	5	0	-2	-8	9
CCn1nc(/C=C/c2ccccc2)nc2c(=O)n(C)c(=O)nc1-2	34*	18	152*	75*	61*	S1P3 antag-2=109*;DTT redox conf=>50;p97 inh conf=37*
CN(Cc1c[nH]c2ccccc12)C1CCCCC1	3	-4	0	10	2
Cc1ccccc1N1C(=O)NC(=O)/C(=C\c2ccc3c(c2)CCCN3Cc2ccccc2)C1=O	2	-10	0	-9	21
O=C(c1cccnc1)C1CCCN(Cc2nc(-c3cnccn3)no2)C1 (centres undefined)	-6	-2	.	7	.
Cc1ccc2c(c1)C1CN(C)CCC1N2C(=O)Cn1cnc2c1c(=O)n(C)c(=O)n2C (centres undefined)	.	.	.	18	-2
O=C1C=Cc2ccccc2C1=O	10	41	2	-4	62*
CCCCn1c(NC(=O)c2ccco2)c(C(=O)OCC)c2nc3ccccc3nc21	33*	-14	81*	-15	47	DTT redox conf=>50;p97 inh conf=35*
CCC(C)C12CN3CCN(CC(C)(C3)C1=O)C2 (centres undefined)	1	3	0	.	9
SMILES	p97 ATPase inh	TbHK1 inh	Redox H2O2 prof	S1P3 antag-1	G6PDH counter-1	others
O=C1NC(=O)N(Cc2ccco2)C(=O)/C1=C/c1ccc(-c2cccc([N+](=O)[O-])c2)o1	15*	23	0	8	11
COc1ccc(C2N(c3cc(C)on3)C(=O)C3CCCN32)cc1 (centres undefined)	-1	4	-1	-6	-1
CCn1nc(-c2cccs2)nc2c(=O)n(C)c(=O)nc1-2	.	.	.	106*	58*
COc1cc(CN2CCCC(C(=O)c3sccc3C)C2)cc(Cl)c1O (centres undefined)	5	4	0	-19	21
O=S(=O)(c1ccc(Cl)cc1)N1CC1c1ccccc1 (centres undefined)	-2	28	0	-9	-6
COc1cc(CN2CCCC(C(=O)c3sccc3C)C2)cc(OC)c1O (centres undefined)	2	-1	0	2	57*
CC(C)[C@H]1C(=O)O[C@H](C(C)C)C(=O)N(C)[C@@H](C(C)C)C(=O)O[C@H](C(C)C)C(=O)N(C)[C@@H](C(C)C)C(=O)O[C@H](C(C)C)C(=O)N1C	-7	-16	0	70*	15	S1P3 antag-2=75*
O=C1NC(=S)N(Cc2ccco2)C(=O)/C1=C\c1cccs1	41*	81*	-1	-12	17
COc1cc2[nH]c(=O)n(-c3cccc(Cl)c3)c(=O)c2cc1OC	-3	-3	1	.	-3
CC[C@@]1(O)C(=O)OCc2c1cc1n(c2=O)Cc2cc3ccccc3nc2-1	3	-49	.	59*	.	S1P3 antag-2=70*
CCCn1nc2ccccc2c1P(=O)(N1CCOCC1)N1CCOCC1	7	3	1	106*	7
N#CC(C#N)=NNc1ccc(-n2ccc(C(F)(F)F)n2)cc1	11	-33	.	44*	.	S1P3 antag-2=45*
CN1CCN(C(=O)OC2c3nccnc3C(=O)N2c2ccc(Cl)cn2)CC1 (centres undefined)	3	-39	-1	110*	8
Cc1cccnc1NC1=NCC(C)S1 (centres undefined)	4	2	71*	-15	-13	DTT redox conf=>50

Bioassay records: PubChem BioAssay, several laboratories
